A short description of assay [1]: NCI Yeast Anticancer Drug Screen. Data for the rad50 strain (AID 155).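 Note: 0% = growth of vehicle-only cultures of the same strain.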 To be noted: S. cerevisiae rad50 strain growth inhibition, stronger effect = higher value. The method, boiled down:
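Yeast carrying a defined DNA repair defect were exposed to test compounds, and growth was compared with vehicle-treated controls to give percent inhibition.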

Assay [2] in a line: NCI Yeast Anticancer Drug Screen. Data for the mec2-1 strain (AID 157). To be noted: S. cerevisiae mec2-1 strain, stronger effect = higher value. The method in brief:
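Vehicle-treated cultures served as reference for growth inhibition of compound-exposed mec2-1 yeast.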

The nature of assay [3]: NCI Yeast Anticancer Drug Screen. Data for the sgs1 mgt1 strain (AID 161).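 Note: 0% = growth of cultures given vehicle only.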 Conditions: S. cerevisiae sgs1 mgt1 strain, stronger effect = higher value. The method, boiled down: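 Inhibition of yeast growth, normalised to vehicle-treated controls, is reported for a strain bearing genetic alterations in DNA damage repair.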
Assay [4] can be described thus: NCI Yeast Anticancer Drug Screen. Data for the cln2 rad14 strain (AID 165).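 Note: 0% = growth equal to vehicle treated cultures.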 Conditions: S. cerevisiae cln2 rad14 strain, stronger effect = higher value. The method, boiled down: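 Each compound was tested on cln2 rad14 yeast. Inhibition of growth was calculated against vehicle-exposed controls.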
Assay [5] can be described thus: NCI Yeast Anticancer Drug Screen. Data for the bub3 strain (AID 167). Conditions: S. cerevisiae bub3 mutant strain, stronger effect = higher value. The method in brief: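 Compounds were applied to a genetically altered yeast strain carrying a cell-cycle control defect. Growth inhibition was scored against vehicle-treated controls.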
A short description of assay [6]: NCI Yeast Anticancer Drug Screen. Data for the mlh1 rad18 strain (AID 175). Conditions: S. cerevisiae mlh1 rad18 strain growth inhibition, stronger effect = higher value. The method in brief: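 Vehicle-treated cultures served as the reference for growth inhibition in a yeast strain carrying DNA damage repair alterations exposed to each compound.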
Where [7] appears, read: at 5.0 µM (retest, dose inferred, filed as 0.5).
Where [8] appears, read: at 50.0 µM (retest, dose inferred, filed as 5.0).

The structures appear in SMILES notation. Where “and” joins values, the source holds several entries; their conditions need not be identical. Equal values may be shown once. The panel holds about 79,000 compounds, 15% with a hit somewhere; the sample as a whole holds those more often. More than one record can exist for a structure, and the calls need not agree. Calls of active or inactive are those of the source. Cut-off read from the data, not from the text of the source: active = growth inhibition above about 70%; inactive = the rest.

Turning to `CC(C)(C)OC(=O)NOc1ccc([N+](=O)[O-])cc1[N+](=O)[O-]`, the growth inhibition in assay [1] (setting [7]) was 22% (inactive); in assay [1] (setting [8]), 99% (active); in assay [1] (at 50.0 µM), 98.7% (active) and 99.5% (active); in assay [2] (setting [7]), 4% (inactive); in assay [2] (setting [8]) it was 100% (active); in assay [2] (at 50.0 µM) it was 99.5% (active) and 99.7% (active). Moreover, the growth inhibition in assay [3] (setting [7]) was 38% (inactive); in assay [3] (setting [8]), 100% (active); in assay [3] (at 50.0 µM) it was 99.5% (active); in assay [4] (setting [7]), 8% (inactive); in assay [4] (setting [8]) it was 99% (active); in assay [4] (at 50.0 µM), 97.2% (active) and 99.5% (active). Moreover, the growth inhibition in assay [5] (setting [7]) is 9% (inactive); in assay [5] (setting [8]) it was 99% (active); in assay [5] (at 50.0 µM), 99.2% (active) and 99.5% (active); in assay [6] (setting [7]), 68% (inactive); in assay [6] (setting [8]), 97% (active); in assay [6] (at 50.0 µM), 99.2% (active) and 99.7% (active).
Turning to `O=C(OCC(OC(=O)c1ccccc1)C(OC(=O)c1ccccc1)C(OC(=O)c1ccccc1)C(OC(=O)c1ccccc1)c1nn[nH]n1)c1ccccc1` (centres undefined), the growth inhibition in assay [1] (setting [7]) was 61% (inactive) and 23% (inactive); in assay [1] (setting [8]) it was 72% (active) and 81% (active); in assay [1] (at 50.0 µM), 93.1% (active) and 90.7% (active); in assay [2] (setting [7]), 52% (inactive) and 41% (inactive); in assay [2] (setting [8]), 72% (active) and 77% (active); in assay [2] (at 50.0 µM), 87.5% (active) and 89% (active). Also, the growth inhibition is 54% (inactive) and 18% (inactive) in assay [3] (setting [7]); 72% (active) and 75% (active) in assay [3] (setting [8]); 93.3% (active) and 91.6% (active) in assay [3] (at 50.0 µM); 54% (inactive) and 40% (inactive) in assay [4] (setting [7]); 75% (active) and 82% (active) in assay [4] (setting [8]); 90.2% (active) and 90.3% (active) in assay [4] (at 50.0 µM). Moreover, the growth inhibition is 75% (active) and 16% (inactive) in assay [5] (setting [7]); 88% (active) and 74% (active) in assay [5] (setting [8]); 78.6% (active) and 82.8% (active) in assay [5] (at 50.0 µM); 60% (inactive) and 26% (inactive) in assay [6] (setting [7]); 74% (active) and 81% (active) in assay [6] (setting [8]); 89.2% (active) and 90% (active) in assay [6] (at 50.0 µM).
Regarding `OCc1ccccc1C(c1ccccc1)c1ccccc1`, the growth inhibition in assay [1] (setting [7]) is 0% (inactive); in assay [1] (setting [8]), 98% (active); in assay [1] (at 50.0 µM), 3.45% (inactive); in assay [2] (setting [7]) it was 9% (inactive); in assay [2] (setting [8]) it was 99% (active); in assay [2] (at 50.0 µM) it was 64.7% (inactive). Further, the growth inhibition in assay [3] (setting [7]) was -1% (inactive); in assay [3] (setting [8]) it was 70% (active); in assay [3] (at 50.0 µM), 73% (active); in assay [4] (setting [7]), 8% (inactive); in assay [4] (setting [8]), 98% (active); in assay [4] (at 50.0 µM), 5.85% (inactive). The growth inhibition in assay [5] (setting [7]) was 0% (inactive); in assay [5] (setting [8]), 99% (active); in assay [5] (at 50.0 µM), 91% (active); in assay [6] (setting [7]), 6% (inactive); in assay [6] (setting [8]), 94% (active); in assay [6] (at 50.0 µM) it was 84.1% (active).
Take `OC(C/C=C/c1ccccc1)(c1ccccc1)c1ccccc1`: the growth inhibition was 3% (inactive) in assay [1] (setting [7]); 39% (inactive) in assay [1] (setting [8]); 97% (active) and 97.5% (active) in assay [1] (at 50.0 µM); -1% (inactive) in assay [2] (setting [7]); 48% (inactive) in assay [2] (setting [8]); 98.7% (active) in assay [2] (at 50.0 µM). In addition, the growth inhibition in assay [3] (setting [7]) is 7% (inactive); in assay [3] (setting [8]) it was 52% (inactive); in assay [3] (at 50.0 µM) it was 98.1% (active) and 98.2% (active); in assay [4] (setting [7]), 7% (inactive); in assay [4] (setting [8]), 55% (inactive); in assay [4] (at 50.0 µM) it was 96.9% (active) and 98.2% (active). Moreover, the growth inhibition is 29% (inactive) in assay [5] (setting [7]); 83% (active) in assay [5] (setting [8]); 96.8% (active) and 97.7% (active) in assay [5] (at 50.0 µM); -2% (inactive) in assay [6] (setting [7]); 61% (inactive) in assay [6] (setting [8]); 97.4% (active) and 98.2% (active) in assay [6] (at 50.0 µM).
As to `O=C(Nc1ccc(Cl)cc1)c1ccccc1O`, the growth inhibition was 2% (inactive) in assay [1] (setting [7]); 8% (inactive) in assay [1] (setting [8]); 92.6% (active) and 4.9% (inactive) in assay [1] (at 50.0 µM); 2% (inactive) in assay [2] (setting [7]); 11% (inactive) in assay [2] (setting [8]); 94.7% (active) and -13.8% (inactive) in assay [2] (at 50.0 µM). Moreover, the growth inhibition in assay [3] (setting [7]) was 1% (inactive); in assay [3] (setting [8]), 33% (inactive); in assay [3] (at 50.0 µM) it was 89% (active) and -5.25% (inactive); in assay [4] (setting [7]), 3% (inactive); in assay [4] (setting [8]), 6% (inactive); in assay [4] (at 50.0 µM) it was 85.2% (active) and -12.8% (inactive). Further, the growth inhibition in assay [5] (setting [7]) was 8% (inactive); in assay [5] (setting [8]), 13% (inactive); in assay [5] (at 50.0 µM) it was 90.8% (active) and 3.8% (inactive); in assay [6] (setting [7]), 4% (inactive); in assay [6] (setting [8]), 9% (inactive); in assay [6] (at 50.0 µM), 97.2% (active) and -0.55% (inactive).
For the compound `OC1CCC(O)CC1` (centres undefined), the growth inhibition was -1% (inactive) in assay [1] (setting [7]); 42% (inactive) in assay [1] (setting [8]); 73.8% (active) and 21.8% (inactive) in assay [1] (at 50.0 µM); -3% (inactive) in assay [2] (setting [7]); 3% (inactive) in assay [2] (setting [8]); 20.2% (inactive) and -13.1% (inactive) in assay [2] (at 50.0 µM). Besides, the growth inhibition in assay [3] (setting [7]) is 0% (inactive); in assay [3] (setting [8]), 5% (inactive); in assay [3] (at 50.0 µM), 70.2% (active) and -6.75% (inactive); in assay [4] (setting [7]), 2% (inactive); in assay [4] (setting [8]), -3% (inactive); in assay [4] (at 50.0 µM) it was 8.65% (inactive) and -1.45% (inactive). Also, the growth inhibition was 0% (inactive) in assay [5] (setting [7]); 4% (inactive) in assay [5] (setting [8]); 11% (inactive) and -1.95% (inactive) in assay [5] (at 50.0 µM); 0% (inactive) in assay [6] (setting [7]); 10% (inactive) in assay [6] (setting [8]); 67.3% (inactive) and 22% (inactive) in assay [6] (at 50.0 µM).
Take `CC(C)Oc1ccc(Nc2ccccc2)cc1`: the growth inhibition in assay [1] (setting [7]) is -2% (inactive); in assay [1] (setting [8]), 61% (inactive); in assay [1] (at 50.0 µM), -1.65% (inactive) and 37% (inactive); in assay [2] (setting [7]), -9% (inactive); in assay [2] (setting [8]) it was 15% (inactive); in assay [2] (at 50.0 µM) it was -2.9% (inactive) and 50.2% (inactive). The growth inhibition in assay [3] (setting [7]) was -1% (inactive); in assay [3] (setting [8]), 43% (inactive); in assay [3] (at 50.0 µM), -8.3% (inactive) and 56.8% (inactive); in assay [4] (setting [7]) it was 0% (inactive); in assay [4] (setting [8]), -18% (inactive); in assay [4] (at 50.0 µM), -21.6% (inactive) and 36.1% (inactive). In addition, the growth inhibition in assay [5] (setting [7]) is 42% (inactive); in assay [5] (setting [8]), 62% (inactive); in assay [5] (at 50.0 µM), -16.4% (inactive) and 33.5% (inactive); in assay [6] (setting [7]), -4% (inactive); in assay [6] (setting [8]) it was 20% (inactive); in assay [6] (at 50.0 µM), -9.65% (inactive) and 40.1% (inactive).
With `CCN1/C(=C/C=C/C=C/c2sc3ccccc3[n+]2CC)Sc2ccccc21`, the growth inhibition in assay [1] (setting [7]) was 97% (active); in assay [1] (setting [8]), 25% (inactive); in assay [1] (at 50.0 µM), 56.1% (inactive) and 66.5% (inactive); in assay [2] (setting [7]) it was 98% (active); in assay [2] (setting [8]), 28% (inactive); in assay [2] (at 50.0 µM), 64.7% (inactive) and 70.8% (active). The growth inhibition in assay [3] (setting [7]) is 96% (active); in assay [3] (setting [8]) it was 11% (inactive); in assay [3] (at 50.0 µM) it was 79.5% (active) and 58.2% (inactive); in assay [4] (setting [7]), 93% (active); in assay [4] (setting [8]), 28% (inactive); in assay [4] (at 50.0 µM), 67.7% (inactive) and 65.2% (inactive). The growth inhibition in assay [5] (setting [7]) was 97% (active); in assay [5] (setting [8]) it was 1% (inactive); in assay [5] (at 50.0 µM), 53.8% (inactive) and 52.5% (inactive); in assay [6] (setting [7]) it was 96% (active); in assay [6] (setting [8]) it was 14% (inactive); in assay [6] (at 50.0 µM), 54.5% (inactive) and 43.6% (inactive).

Values taken from PubChem BioAssay (NCI).
